Screening results from PubChem.
Tau fluor cs: counter-screen for tau fibril formation inhibitors; tau K18 P301L Alexa594 fluorescence, heparin fibrillization; Potency, µM (series often up to 57.7 µM), inactives show top-dose activity change, negative = decrease; 280,000 tested, 0.93% active; further: potency means the concentration at half of the fitted maximal effect; nearly all actives have a fitted effect of over 55% in size
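Human tau K18 P301L (15 uM unlabeled, 0.24 uM Alexa 594-labeled) in 100 mM sodium acetate pH 7 with 20 uM heparin, 6 hr at 37 C. ThT 30 uM added, 1 hr ambient; Alexa 594 FP and total fluorescence read at 555/632 nm.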
Tau fibril FP: tau fibrillization inhibition (FP); K18 P301L tau heparin fibrillization, Alexa594 FP, 6 h; Potency, µM (top dose mostly 57.7 µM), for the others: top-dose activity, negative = inhibition, usual class: inhibitors; 280,000 tested, 0.39% active; AID 1468; further: potency means the concentration at half of the fitted maximal effect; nearly all actives have a fitted effect of over 55% in size
Target sequence (P10636 561-689 P618L limits assumed): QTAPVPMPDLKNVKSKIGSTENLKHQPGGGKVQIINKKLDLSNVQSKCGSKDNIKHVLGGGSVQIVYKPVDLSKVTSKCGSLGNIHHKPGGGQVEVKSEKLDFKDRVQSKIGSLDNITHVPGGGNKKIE
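Human K18 P301L fragment (15 uM unlabeled plus 0.24 uM Alexa 594-labeled) in 100 mM sodium acetate pH 7 with compound, aggregation induced by 20 uM heparin for 6 hr at 37 C. ThT (30 uM) added for 1 hr, then Alexa 594 FP read.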
KDM4E inh: inhibitors of human JMJD2E histone demethylase; Potency, µM (doses to about 57.1 µM), inactives show at the top dose activity change, negative = inhibition, usual class: inhibitors; B2RXH2; 230,000 tested, 1.6% active; JMJD2E catalytic domain, FDH-coupled NADH fluorescence (FDH is formaldehyde dehydrogenase); AID 2147; active means well fitted inhibition curve with a large enough effect, not every such curve was filed as active; inconclusive means small, poorly fitted or top-dose-only effect, or another doubt; inactive means no such curve, though single readings can be large or run the other way;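 further: potency means the concentration at half of the fitted maximal effect; 0% = wells with enzyme and -100% = buffer wells without enzyme; nearly all actives have a fitted effect of over 50% in size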
Target sequence (B2RXH2 1-337 limits assumed): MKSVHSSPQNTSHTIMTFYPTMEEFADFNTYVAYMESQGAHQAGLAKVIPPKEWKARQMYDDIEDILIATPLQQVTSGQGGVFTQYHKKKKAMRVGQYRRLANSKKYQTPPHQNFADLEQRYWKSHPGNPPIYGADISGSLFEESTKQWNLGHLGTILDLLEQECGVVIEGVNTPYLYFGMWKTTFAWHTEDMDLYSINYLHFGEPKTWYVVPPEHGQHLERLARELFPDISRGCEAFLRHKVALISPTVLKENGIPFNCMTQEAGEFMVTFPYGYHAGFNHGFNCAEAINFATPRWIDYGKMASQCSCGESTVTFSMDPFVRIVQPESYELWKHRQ
FBPA coupling cs: counter-screen for Giardia aldolase inhibitors: coupling enzyme system; coupling enzyme system counterscreen, AmpLite Red fluorescence; activity change, negative = inhibition, % at 58.2 µM, hits read low; 290,000 tested, 0.67% active; AID 2472; in the data active means activity change below about -30%
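Counterscreen of the coupled detection system alone, without aldolase: glyceraldehyde-3-phosphate coupling enzymes plus AmpLite Red readout. Compounds at 57.5 uM final, 10 min RT preincubation, 20 min RT reaction, fluorescence 525/598 nm.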
Tau ThT inhib: blocks human tau fibril formation measured by thioflavin T. P10636. recombinant tau K18 P301L, heparin-induced fibrillization, ThT fluorescence. Potency, µM (highest dose often 57.4 µM), for the others: top-dose activity, negative = inhibition, actives largely listed as inhibitors. 270,000 tested, 2.1% active. AID 1460; further: potency means the concentration at half of the fitted maximal effect; nearly all actives have a fitted effect of over 55% in size
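Fibril formation assay: tau K18 P301L at 15 uM with trace Alexa 594 label, heparin inducer 20 uM, pH 7 sodium acetate buffer, 37 C for 6 hr; endpoint ThT signal.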
* hit, by the source's call; ? = inconclusive; . = no result given; ! = a repeat was not active; [ ] = dose if it differs, or a comment. The list is not random: actives were taken first. Their share in the collection is about 3%. Unless noted, the call rests on the fitted dose curve; in most records, active means well fitted curve in the direction sought with a large enough effect; inconclusive means small, poorly fitted or top-dose-only effect, or another doubt; inactive means no such curve, though single readings can be large; an effect the other way counts as inactive or inconclusive. Unless noted, on the % scale 0 is the no-effect control and ±100 the full control effect.

SMILES	Tau fluor cs	Tau fibril FP	KDM4E inh	FBPA coupling cs	Tau ThT inhib
Cc1cc(N2CCC(C(=O)Nc3ccc(F)cc3F)CC2)n2nc(C)c(-c3ccc(Cl)cc3)c2n1	-12%	-6%	.	.	-2%
CCOc1ccc(C2Nc3cccc4cccc(c34)N2)cc1OC	?	?	?	-5	3.5µM*
O=C(O)c1cccc(Cl)n1	0%	-2%	1%	0	0%
CC(C)C[C@H](NC(=O)[C@H](Cc1ccccc1)NC(=O)CNC(=O)[C@H](CCC(=O)O)NC(=O)[C@H](CCCNC(=N)N)NC(=O)[C@H](C)NC(=O)[C@H](C)NC(=O)[C@@H](N)CC(=O)O)C(=O)N[C@@H](CC(=O)O)C(=O)N[C@H](C(=O)N[C@@H](CC(C)C)C(=O)N[C@H](C(=O)N[C@H](C(=O)N[C@@H](CC(C)C)C(=O)N[C@@H](Cc1cnc[nH]1)C(=O)N[C@@H](CCCNC(=N)N)C(=O)N[C@@H](C)C(=O)NCC(=O)N[C@@H](C)C(=O)N[C@@H](CCCNC(=N)N)C(=O)O)C(C)C)C(C)C)[C@@H](C)O	.	.	.	1	.
C/C(=N\NC(=O)c1cccc(N/N=C(\C)c2ccco2)c1)c1ccco1	-28%	15%	-5%	-1	?
CCNc1ccccc1CP(=O)(c1ccccc1)c1ccccc1O (stereo unspecified)	.	.	.	-58*	.
COc1ccccc1N1CCN(C(=O)c2ccc3c(c2)N(Cc2ccccc2)C(=O)c2ccccc2S3(=O)=O)CC1	-24%	2%	.	.	-6%
O=C(/C=C/c1cccc([N+](=O)[O-])c1)n1cnc2ccccc21	?	?	-9%	1	13µM*
COc1ccccc1Nc1nc(-c2cccnc2)cs1	.	.	.	1	.
CC1=CC(=Nc2c(C)n(C)n(-c3ccccc3)c2=O)C=CC1=O	?	10µM*	1.8µM*	-46*	3.2µM*
COCCNC(=O)c1c(N)sc2c1CCCC2	-24%	?	?	-9	28µM*
O=C(CN1C(=O)COc2ccc(S(=O)(=O)N3CCCC3)cc21)NCCc1ccc(Cl)cc1	-23%	-2%	.	.	-2%
CC(C)c1ccc(N2C(=O)CC(Sc3nc4ccccc4o3)C2=O)cc1 (stereo unspecified)	-27%	0%	-1%	-5	?
CCOC(=O)c1c(C)oc2c1c(CN1CCN(C(=O)OCC)CC1)c(O)c1ccccc12	?	?	25µM*	-23	?
COc1cc(/C=C2\C(=O)NN(c3ccccc3)C2=O)cc([N+](=O)[O-])c1O	-30%	-6%	-15%	-2	11µM*
CC1(C)OC2OC(C(=O)N/N=C/c3cc(Br)ccc3O)C3OC(C)(C)OC3C2O1 (stereo unspecified)	-12%	-1%	28µM*	2	-6%
Cc1cc(C(=O)N/N=C/c2ccc([N+](=O)[O-])s2)n[nH]1	-21%	-9%	-9%	3	?
Cn1c(O)c(N=Nc2nc(-c3ccccc3)cs2)c2ccccc21	-21%	-3%	-12%	-2	2µM*
COC(=O)c1ccc(NC(=O)CC2C(=O)N(c3ccc(C)cc3)C(=O)N2Cc2ccc(OC)cc2)cc1 (stereo unspecified)	?	-13%	.	.	?
CCOP(=O)(OCC)/C(C#N)=C/c1c[nH]c2ccccc12	-7%	-4%	5%	0	0%
COc1ccc(Cl)cc1NC(=O)c1c(NCc2sccc2C)sc2c1CCCC2	?	?	.	.	4µM*
NC(=S)n1[nH]c(-c2ccc([N+](=O)[O-])cc2)c(N=Nc2ccc(O)cc2)c1=O	?	15%	4%	3	3.2µM*
CCc1ccccc1Nc1nn2c(=O)c3ccc(C(=O)NCc4cccs4)cc3nc2s1	-5%	-7%	.	.	15%
COc1ccc(C2Nc3cccc4cccc(c34)N2)cc1	?	-15%	?	-5	16µM*
CCCN1C(=O)S/C(=C/c2ccc(N3CCOCC3)o2)C1=O	?	?	8.9µM*	-48*	?
SMILES	Tau fluor cs	Tau fibril FP	KDM4E inh	FBPA coupling cs	Tau ThT inhib
Cc1ccccc1OCCSc1nc2ccc(NC(=O)c3cccs3)cc2s1	?	10µM*	.	.	14%
CC(C)C1Nc2c(O)cc(Cl)c([N+](=O)[O-])c2C2C=CCC21 (stereo unspecified)	?	2%	-5%	3	11µM*
Cc1ccc(C(=O)c2cn(Cc3ccc(F)cc3)c3nc(C)ccc3c2=O)cc1	14%	-6%	.	.	-2%
CN1CCN(C2=C(Cl)C(=O)N(c3ccc(Cl)c(Cl)c3)C2=O)CC1	-28%	?	0%	5	14µM*
C=CCN1C=C2C(=O)C(C)(OC(=O)c3cccs3)C(=O)C=C2C=C1CCCC(=O)OC (stereo unspecified)	0%[11.6 µM]	?	16µM*!	-7	?
COc1ccc(Nc2oc(COc3ccc(OC)cc3)nc2C#N)cc1	28µM*[quencher]	4%	-14%	-1	?
CC1CCN(C(=O)CSc2c(C(C)C)cnc3c2c(=O)n(C)c(=O)n3C)CC1	-3%	-1%	.	.	-7%
